# Measurements published in ChEMBL document CHEMBL2218924, “A broad activity screen in support of a chemogenomic map for kinase signalling research and drug discovery” (Biochem J, 2013).
# Assays:
# [1] = target: Insulin receptor (Homo sapiens) (UniProt P06213); details: at 10 µM
# [2] = target: Insulin receptor (Homo sapiens) (UniProt P06213); details: at 1 µM
# [3] = target: Insulin receptor (Homo sapiens) (UniProt P06213); details: at 10 µM; remark: listed apart in the source
# [4] = target: Interleukin-1 receptor-associated kinase 1 (Homo sapiens) (UniProt P51617); details: at 1 µM
# [5] = target: Interleukin-1 receptor-associated kinase 1 (Homo sapiens) (UniProt P51617); details: at 10 µM
# [6] = target: T1, Interleukin-1 receptor-associated kinase 4 (Homo sapiens) (UniProt Q9NWZ3); details: at 1 µM
# T1 sequence (whole entry): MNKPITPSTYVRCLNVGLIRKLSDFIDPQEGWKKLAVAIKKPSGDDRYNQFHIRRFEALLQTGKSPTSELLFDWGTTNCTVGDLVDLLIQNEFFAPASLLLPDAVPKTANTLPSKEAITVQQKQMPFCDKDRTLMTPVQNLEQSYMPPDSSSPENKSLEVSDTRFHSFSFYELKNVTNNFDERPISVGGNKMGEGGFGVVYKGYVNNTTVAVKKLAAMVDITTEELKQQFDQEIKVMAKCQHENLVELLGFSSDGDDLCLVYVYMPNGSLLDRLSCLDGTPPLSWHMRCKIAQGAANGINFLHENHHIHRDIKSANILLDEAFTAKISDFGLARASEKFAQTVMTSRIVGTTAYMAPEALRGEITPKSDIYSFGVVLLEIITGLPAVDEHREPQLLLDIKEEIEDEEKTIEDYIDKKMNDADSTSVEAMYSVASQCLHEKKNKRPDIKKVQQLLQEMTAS
# [7] = target: T1, Interleukin-1 receptor-associated kinase 4 (Homo sapiens); details: at 10 µM
# [8] = target: Insulin receptor-related protein (Homo sapiens) (UniProt P14616); details: at 1 µM
# [9] = target: Insulin receptor-related protein (Homo sapiens) (UniProt P14616); details: at 10 µM
# [10] = target: T2, Tyrosine-protein kinase ITK/TSK (Homo sapiens) (UniProt Q08881); details: at 1 µM
# T2 sequence (whole entry): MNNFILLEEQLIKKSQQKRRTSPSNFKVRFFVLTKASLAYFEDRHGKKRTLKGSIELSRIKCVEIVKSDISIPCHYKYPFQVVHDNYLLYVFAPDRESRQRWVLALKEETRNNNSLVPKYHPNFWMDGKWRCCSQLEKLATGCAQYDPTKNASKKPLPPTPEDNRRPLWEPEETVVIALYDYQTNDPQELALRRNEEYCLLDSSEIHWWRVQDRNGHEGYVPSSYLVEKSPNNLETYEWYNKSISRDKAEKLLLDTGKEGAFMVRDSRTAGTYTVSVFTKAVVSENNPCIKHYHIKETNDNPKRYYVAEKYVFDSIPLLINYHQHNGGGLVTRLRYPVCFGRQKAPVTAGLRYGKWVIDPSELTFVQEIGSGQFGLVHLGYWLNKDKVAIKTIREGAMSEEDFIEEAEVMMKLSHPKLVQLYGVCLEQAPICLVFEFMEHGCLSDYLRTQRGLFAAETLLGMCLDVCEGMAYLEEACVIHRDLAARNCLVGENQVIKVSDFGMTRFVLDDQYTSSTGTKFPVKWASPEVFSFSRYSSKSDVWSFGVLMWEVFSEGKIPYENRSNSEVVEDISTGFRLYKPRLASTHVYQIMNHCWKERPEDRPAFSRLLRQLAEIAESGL
# Chain of Insulin receptor (Homo sapiens) (P06213 28-758 limits assumed): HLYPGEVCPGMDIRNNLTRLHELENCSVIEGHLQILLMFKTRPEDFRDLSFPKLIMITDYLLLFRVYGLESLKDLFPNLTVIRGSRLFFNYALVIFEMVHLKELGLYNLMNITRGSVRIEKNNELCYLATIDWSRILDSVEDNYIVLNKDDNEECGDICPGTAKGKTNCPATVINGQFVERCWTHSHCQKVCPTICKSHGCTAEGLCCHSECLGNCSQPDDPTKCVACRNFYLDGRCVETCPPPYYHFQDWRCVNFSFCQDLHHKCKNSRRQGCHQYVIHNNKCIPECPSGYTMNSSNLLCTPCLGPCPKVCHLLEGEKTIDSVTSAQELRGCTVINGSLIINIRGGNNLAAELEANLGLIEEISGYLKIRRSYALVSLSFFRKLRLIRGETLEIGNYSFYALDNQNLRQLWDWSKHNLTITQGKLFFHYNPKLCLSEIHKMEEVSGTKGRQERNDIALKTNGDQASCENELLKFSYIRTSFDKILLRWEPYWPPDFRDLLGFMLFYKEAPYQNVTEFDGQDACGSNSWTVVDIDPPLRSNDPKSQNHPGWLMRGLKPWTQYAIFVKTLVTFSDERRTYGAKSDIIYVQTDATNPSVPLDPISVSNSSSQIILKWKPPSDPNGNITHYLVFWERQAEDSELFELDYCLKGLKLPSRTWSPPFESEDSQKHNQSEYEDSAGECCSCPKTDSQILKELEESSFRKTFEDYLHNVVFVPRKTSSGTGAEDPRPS
# Chain of Insulin receptor (Homo sapiens) (P06213 763-1382 limits assumed): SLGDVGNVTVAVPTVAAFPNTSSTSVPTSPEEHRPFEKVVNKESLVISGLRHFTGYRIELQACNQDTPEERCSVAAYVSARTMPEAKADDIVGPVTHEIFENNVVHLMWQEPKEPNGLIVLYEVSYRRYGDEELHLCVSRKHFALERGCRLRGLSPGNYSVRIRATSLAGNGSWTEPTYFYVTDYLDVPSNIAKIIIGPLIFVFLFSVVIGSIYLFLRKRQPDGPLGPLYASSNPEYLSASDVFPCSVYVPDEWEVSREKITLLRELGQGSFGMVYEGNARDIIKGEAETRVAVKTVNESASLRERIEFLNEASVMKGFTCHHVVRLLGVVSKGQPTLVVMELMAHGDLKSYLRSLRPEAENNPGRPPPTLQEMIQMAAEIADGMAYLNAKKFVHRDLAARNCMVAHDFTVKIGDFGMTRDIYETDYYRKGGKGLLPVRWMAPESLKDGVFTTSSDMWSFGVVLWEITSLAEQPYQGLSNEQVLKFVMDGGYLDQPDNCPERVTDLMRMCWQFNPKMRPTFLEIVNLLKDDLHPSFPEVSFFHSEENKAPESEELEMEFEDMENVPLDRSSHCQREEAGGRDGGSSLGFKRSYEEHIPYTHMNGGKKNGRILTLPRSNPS
# Chain of Insulin receptor-related protein (Homo sapiens) (P14616 27-742 limits assumed): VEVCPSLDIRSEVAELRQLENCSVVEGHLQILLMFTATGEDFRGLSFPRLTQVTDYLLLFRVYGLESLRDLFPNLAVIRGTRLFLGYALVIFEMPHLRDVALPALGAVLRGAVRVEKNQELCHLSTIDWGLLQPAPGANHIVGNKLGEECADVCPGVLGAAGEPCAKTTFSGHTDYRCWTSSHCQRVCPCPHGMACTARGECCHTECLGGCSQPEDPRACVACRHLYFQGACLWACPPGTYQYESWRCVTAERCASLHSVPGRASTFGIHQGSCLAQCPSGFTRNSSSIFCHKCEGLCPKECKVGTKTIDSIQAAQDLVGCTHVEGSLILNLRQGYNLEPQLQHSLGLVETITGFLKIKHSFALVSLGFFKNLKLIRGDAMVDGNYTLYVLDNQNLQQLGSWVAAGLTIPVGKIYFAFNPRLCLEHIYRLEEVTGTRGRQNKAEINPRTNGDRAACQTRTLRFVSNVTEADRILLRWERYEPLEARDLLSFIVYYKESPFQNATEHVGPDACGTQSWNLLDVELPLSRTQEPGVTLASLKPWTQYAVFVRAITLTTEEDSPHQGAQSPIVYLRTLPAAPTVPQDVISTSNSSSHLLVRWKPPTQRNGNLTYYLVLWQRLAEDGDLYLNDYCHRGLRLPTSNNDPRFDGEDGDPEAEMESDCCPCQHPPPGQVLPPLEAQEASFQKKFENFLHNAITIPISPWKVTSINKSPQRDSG
# Chain of Insulin receptor-related protein (Homo sapiens) (P14616 747-1297 limits assumed): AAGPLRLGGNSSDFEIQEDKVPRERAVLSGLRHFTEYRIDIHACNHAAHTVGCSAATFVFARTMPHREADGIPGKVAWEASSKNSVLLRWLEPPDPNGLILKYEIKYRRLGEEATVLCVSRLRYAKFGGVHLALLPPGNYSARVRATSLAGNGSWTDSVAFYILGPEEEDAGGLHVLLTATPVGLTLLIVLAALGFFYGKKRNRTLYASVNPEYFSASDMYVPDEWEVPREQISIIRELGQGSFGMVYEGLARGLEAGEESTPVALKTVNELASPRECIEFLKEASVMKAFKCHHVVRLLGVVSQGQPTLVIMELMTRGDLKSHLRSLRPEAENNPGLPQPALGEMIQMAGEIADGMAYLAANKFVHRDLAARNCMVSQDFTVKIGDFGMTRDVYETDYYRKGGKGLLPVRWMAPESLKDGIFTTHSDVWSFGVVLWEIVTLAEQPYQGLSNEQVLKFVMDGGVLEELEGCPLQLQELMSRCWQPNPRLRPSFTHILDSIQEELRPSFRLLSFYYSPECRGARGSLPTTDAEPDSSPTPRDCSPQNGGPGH
# Chain of Interleukin-1 receptor-associated kinase 1 (Homo sapiens) (P51617 whole entry, looked up): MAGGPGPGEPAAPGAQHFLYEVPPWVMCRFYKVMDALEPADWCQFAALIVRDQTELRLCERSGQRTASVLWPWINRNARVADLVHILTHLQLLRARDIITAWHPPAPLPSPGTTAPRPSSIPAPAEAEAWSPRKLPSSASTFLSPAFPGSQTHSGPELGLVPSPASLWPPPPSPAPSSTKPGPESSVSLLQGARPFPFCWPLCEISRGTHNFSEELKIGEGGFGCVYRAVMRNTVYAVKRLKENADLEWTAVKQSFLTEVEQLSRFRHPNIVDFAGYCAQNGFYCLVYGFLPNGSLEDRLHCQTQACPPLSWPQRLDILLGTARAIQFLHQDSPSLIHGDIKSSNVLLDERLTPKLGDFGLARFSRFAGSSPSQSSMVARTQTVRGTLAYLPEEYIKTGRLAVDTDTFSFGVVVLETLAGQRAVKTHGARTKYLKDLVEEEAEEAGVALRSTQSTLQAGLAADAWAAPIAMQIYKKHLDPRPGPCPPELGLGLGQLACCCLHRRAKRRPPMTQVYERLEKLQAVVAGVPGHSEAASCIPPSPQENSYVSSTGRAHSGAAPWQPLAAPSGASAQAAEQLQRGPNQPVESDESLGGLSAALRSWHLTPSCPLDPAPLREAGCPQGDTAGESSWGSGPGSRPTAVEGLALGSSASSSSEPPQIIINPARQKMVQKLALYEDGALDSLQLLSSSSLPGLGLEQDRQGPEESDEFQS
SMILES,residual activity [1] [%],residual activity [2] [%],residual activity [3] [%],residual activity [4] [%],residual activity [5] [%],residual activity [6] [%],residual activity [7] [%],residual activity [8] [%],residual activity [9] [%],residual activity [10] [%]
Cn1cc(/C=C2\C(=O)Nc3ccc(S(N)(=O)=O)cc32)c2ccccc21,95,66,64,1,15,0,-1,124,35,8
COc1ccc(S(=O)(=O)N(CCO)c2ccccc2CN(C)C/C=C/c2ccc(Cl)cc2)cc1,114,100,90,99,106,81,75,117,90,99
COc1ccc(C(=O)Nc2sc3c(c2C(N)=O)CCCC3)cc1OC,82,96,96,92,86,54,52,116,90,101
c1ccc(-c2n[nH]cc2-c2ccnc3ccccc23)nc1,84,99,105,91,73,87,101,132,79,97
N#C/C(=C(\N)Sc1ccc(N)cc1)c1ccccc1C(F)(F)F,102,102,92,91,112,83,81,105,101,100
O=C1NC(=O)/C(=C/c2ccc3c(c2)OC(F)(F)O3)S1,103,104,98,102,80,111,106,139,99,103
CO[C@H]1C[C@@H]2CC[C@@H](C)[C@@](O)(O2)C(=O)C(=O)N2CCCC[C@H]2C(=O)O[C@H]([C@H](C)C[C@@H]2CC[C@@H](O)[C@H](OC)C2)CC(=O)[C@H](C)/C=C(\C)[C@@H](O)[C@@H](OC)C(=O)[C@H](C)C[C@H](C)/C=C/C=C/C=C/1C,89,92,101,74,71,107,154,126,99,101
Oc1n[nH]c2nnc(-c3c(-c4ccccc4)nn4ccccc34)cc12,12,89,75,99,103,75,89,25,2,99
CC(C)n1cnc2/c(=N/c3cccc(Cl)c3)nc(NCCO)[nH]c21,36,68,17,76,34,44,14,96,35,76
Ic1cccc(CSc2nnc(-c3ccncc3)o2)c1,82,95,92,91,94,55,41,112,101,93
CN(C)CCCn1cc(C2=C(c3c[nH]c4ccccc34)C(=O)NC2=O)c2ccccc21,100,100,72,111,89,121,53,137,75,
O=C(Nc1cccc(Nc2cc(Nc3cccc(C(F)(F)F)c3)ncn2)c1)C1CC1,94,97,106,95,96,97,80,117,63,105
CCOc1cc2ncnc(Nc3cccc(Br)c3)c2cc1OCC,144,100,92,79,28,49,18,126,85,94
Cc1nc(-c2ccccc2)c(-c2ccncc2)o1,106,109,93,110,107,104,88,118,123,113
O=C1Nc2cc(Br)ccc2/C1=C1/Nc2ccccc2/C1=N\O,82,98,83,93,90,35,34,78,85,22
Cn1cnc2cc3c(Nc4cccc(Br)c4)ncnc3cc21,103,102,100,102,73,77,46,125,78,104
Cc1cncc2cccc(S(=O)(=O)N3CCCN(C(=O)CN)C[C@H]3C)c12,70,97,76,82,67,,,,,

SMILES,residual activity [1] [%],residual activity [2] [%],residual activity [3] [%],residual activity [4] [%],residual activity [5] [%],residual activity [6] [%],residual activity [7] [%],residual activity [8] [%],residual activity [9] [%],residual activity [10] [%]
O=c1c2ccccc2[nH]c(=S)n1CCN1CCC(=C(c2ccc(F)cc2)c2ccc(F)cc2)CC1,121,105,101,83,86,105,103,120,71,109
Cc1ccc(NC2=CC(=O)c3sc(C)nc3C2=O)cc1,90,102,96,105,110,85,86,118,108,105
Cc1nc2cc3nc(-c4cccs4)cnc3cc2n1C,101,106,95,110,90,111,70,130,100,108
N#Cc1cnc2cnc(NCc3cccnc3)cc2c1Nc1ccc(F)c(Cl)c1,123,72,52,93,103,64,43,90,89,72
CC(=O)O/N=C1\C(=C2\C(=O)Nc3cc(Br)ccc32)Nc2ccccc21,91,102,81,95,96,86,48,109,92,82
O=C(O)c1ccc2c3c1cccc3c(=O)n1c3ccccc3nc21,110,104,85,35,3,105,89,125,98,107
O=Nc1c(-c2c(O)[nH]c3ccccc23)[nH]c2ccccc12,10,35,19,60,11,41,6,2,1,19
CC[n+]1c(/C=C/N(C)c2ccccc2)n(-c2ccccc2)c2ccc(-c3nc4ccccc4s3)cc21,86,100,92,96,92,113,78,111,87,101
CC#CC(=O)Nc1cc2c(Nc3ccc(F)c(Cl)c3)ncnc2cn1,85,103,98,94,73,103,98,127,86,100
CN(C)c1ccc(/C=C2\C(=O)Nc3ccccc32)cc1,65,93,71,118,91,92,46,111,23,98
Oc1ccc(Nc2nc(-c3ccc(Cl)cc3)cs2)cc1,133,108,103,100,111,108,97,115,85,104
CCC(=O)Nc1ccc2ncnc(Nc3cccc(Br)c3)c2c1,79,102,100,89,83,96,91,111,79,106
NC(=O)c1ccc2[nH]c(-c3ccc(Oc4ccc(Cl)cc4)cc3)nc2c1,108,100,94,95,82,80,79,107,101,102
CC(C)n1cnc2c(NCc3ccccc3)nc(NCCCO)nc21,70,99,75,105,106,93,76,106,84,105
Nc1ccc2ncnc(NCCc3ccc(Oc4ccccc4)cc3)c2c1,35,101,92,100,101,88,58,101,108,80
CO[C@H]1[C@@H](OC)C[C@H](C)[C@@H](OC)C2=CC(=O)C=C(NC(=O)/C(C)=C/C=C/[C@H](OC)[C@@H](OC(N)=O)/C(C)=C/[C@@H]1C)C2=O,117,100,112,106,94,107,99,133,79,106
